High-throughput results as filed in PubChem BioAssay.
TRb SRC2 PPI: TRbeta-SRC2 interaction inhibition. P10828. TRbeta-SRC2 peptide binding, fluorescence polarization; receptor liganded with 1 µM T3. AID 1469. hit rate 0.065% among 280,000. Potency, µM (series often up to 106 µM), hits mostly inhibitors; also: nearly all actives have a fitted effect of over 50% in size
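Human TRb ligand-binding domain (0.6 uM) is mixed with 20 nM Texas Red SRC2 peptide and 1 uM T3; after compound addition and 5 hr at ambient temperature, polarization is measured and normalized to unbound and bound controls.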
Tau fibril FP: inhibitors of human tau fibril formation; P10636; K18 P301L tau heparin fibrillization, Alexa594 FP, 6 h; Potency, µM (top dose mostly 57.7 µM), actives largely listed as inhibitors; hit rate 0.39% among 280,000; AID 1468; also: nearly all actives have a fitted effect of over 55% in size
Target sequence (P10636 561-689 P618L limits assumed): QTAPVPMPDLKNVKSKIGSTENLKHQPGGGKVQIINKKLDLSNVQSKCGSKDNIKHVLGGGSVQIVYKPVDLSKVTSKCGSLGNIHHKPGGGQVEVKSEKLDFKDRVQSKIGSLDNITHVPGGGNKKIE
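Steps: dispense K18 P301L tau (15 uM plus 0.24 uM Alexa 594 tracer, final) in pH 7 sodium acetate; add compound; add heparin (20 uM final); incubate 6 hr, 37 C; add ThT (30 uM final); after 1 hr ambient, read FP.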
Tau fibril ThT: blocks human tau fibril formation measured by thioflavin T | recombinant tau K18 P301L, heparin-induced fibrillization, ThT fluorescence | Potency, µM (top dose mostly 57.4 µM), most hits filed as inhibitors | hit rate 2.1% among 270,000; also: nearly all actives have a fitted effect of over 55% in size
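Tau K18 P301L fragment (15 uM unlabeled plus 0.24 uM Alexa 594-labeled) in 100 mM sodium acetate pH 7 with compound, fibrillization induced by 20 uM heparin for 6 hr at 37 C. Thioflavin T (30 uM) added, fluorescence read after 1 hr (ex 450, em 510 nm).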
TexasRed fluor: alters Texas Red total fluorescence, flagging assay interference. TRb/SRC2 Texas Red total fluorescence interference. Potency, µM (titrated, usually from 106 µM). hit rate 0.29% among 280,000; active = well fitted curve in either direction with a large enough effect; inconclusive = small, poorly fitted or top-dose-only effect
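Flags fluorescent or light-absorbing compounds by total fluorescence, S + 2P, at 555 nm excitation and 632 nm emission. Mixture: 20 nM Texas Red SRC2 peptide, 0.6 uM human TRb LBD, 1 uM T3, 5% DMSO; compound exposure 5 h at ambient temperature.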
RGS12 GoLoco inh: inhibitors of human Gai1-RGS12 GoLoco interaction (red fluorophore). Gai1:RGS12 GoLoco peptide FP, rhodamine, 10 min. P63096. hit rate 0.44% among 230,000. Potency, µM (series often up to 61.6 µM), hits mostly inhibitors; active = well fitted inhibition curve with a large enough effect, not every such curve was filed as active; inactive = no such curve, though single readings can be large or run the other way; also: nearly all actives have a fitted effect of over 30% in size
Target sequence (P63096 whole entry, looked up): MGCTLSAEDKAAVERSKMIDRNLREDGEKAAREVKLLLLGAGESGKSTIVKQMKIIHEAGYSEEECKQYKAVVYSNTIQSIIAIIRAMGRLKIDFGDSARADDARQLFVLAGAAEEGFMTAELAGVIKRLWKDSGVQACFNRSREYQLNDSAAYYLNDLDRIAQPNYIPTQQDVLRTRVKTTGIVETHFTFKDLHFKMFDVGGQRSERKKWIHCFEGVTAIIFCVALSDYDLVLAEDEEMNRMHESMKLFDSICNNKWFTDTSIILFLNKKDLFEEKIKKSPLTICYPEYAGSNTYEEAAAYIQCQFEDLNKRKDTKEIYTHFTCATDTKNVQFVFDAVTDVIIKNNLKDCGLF
Tau fluor counter: counter-screen for tau fibril formation inhibitors; hit rate 0.93% among 280,000; AID 1463; tau K18 P301L (four-repeat tau fragment) Alexa594 fluorescence, heparin fibrillization; Potency, µM (titrated, usually from 57.7 µM); also: nearly all actives have a fitted effect of over 55% in size
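Human K18 P301L tau (15 uM unlabeled plus 0.24 uM Alexa 594-labeled, final) in 100 mM sodium acetate pH 7 was mixed with compound and 20 uM heparin and incubated 6 hr at 37 C.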
Of the large screens only hits and unclear results are named; the others gave an inactive call; ! = not active in a repeat; [ ] = remark or other dose. A selection: hits, their analogues and other compounds. The true share with any hit is near 3.1%. Unless noted, calls follow the shape of the dose curve; as a rule, active = well fitted curve in the direction sought with a large enough effect; inconclusive = small, poorly fitted or top-dose-only effect, or another doubt; inactive = no such curve, though single readings can be large; an effect the other way counts as inactive or inconclusive.

CC(C)(C)OC(=O)N1CCC(c2c(C(=O)N3CCN(c4ccccc4)CC3)cnn2-c2ccccc2)CC1	none (no result: RGS12 GoLoco inh)
CCN(CC)S(=O)(=O)c1ccc(C(=O)NCCSc2c(-c3ccccc3)[nH]c3ccccc23)cc1	Tau fluor counter 4.5µM[quencher] (no result: RGS12 GoLoco inh)
Cc1ccc(NC(=O)CC(C)S(=O)(=O)c2ccc3c(c2)NC(=O)CO3)c(Cl)c1 (stereo not drawn)	none (no result: RGS12 GoLoco inh)
Cc1ccc2c(c1)/C(=N/N1C(=O)c3ccccc3C1=O)C(=O)N2	Tau fibril ThT inconclusive
CCOC(=O)N1CCN(c2c(N3CC=C(c4ccccc4)CC3)c(=O)c2=O)CC1	Tau fibril ThT inconclusive
O=C1N=c2ccc(Br)cc2=C1c1sc(=S)n(NS(=O)(=O)c2ccccc2)c1O	Tau fibril FP inconclusive, Tau fibril ThT 11µM, Tau fluor counter 14µM[quencher]
CCn1c2ccccc2c2cc(NC(C)=O)ccc21	none
Cc1ccc(-n2nnnc2SCCNS(=O)(=O)c2ccccc2)cc1C	Tau fluor counter inconclusive
Cc1nn(-c2ccccc2)c2c1N(CC(=O)N1CCN(c3ccc(F)cc3)CC1)C(=O)CS2	none (no result: RGS12 GoLoco inh)
CCN(C(=O)CN1CCN(c2ccc(O)cc2)CC1)c1c(N)n(Cc2ccccc2)c(=O)[nH]c1=O	Tau fibril FP inconclusive, Tau fibril ThT 28µM
NC(=O)N/N=C/c1ccc(-c2ccc([N+](=O)[O-])cc2)o1	Tau fluor counter inconclusive (no result: Tau fibril ThT)
Cc1ccc(S(=O)(=O)c2ccccc2)cc1S	Tau fibril FP inconclusive, Tau fibril ThT 28.2µM
O=C(Nc1ccc(Cl)cc1)/C(=C/c1ccc([N+](=O)[O-])cc1)c1nc2ccccc2s1	Tau fibril FP inconclusive, Tau fibril ThT 14.1µM
COCC(=O)N1CCC[C@@]2(CCN(Cc3ccccc3OC)C2)C1	none (no result: TRb SRC2 PPI, Tau fibril FP, Tau fibril ThT, TexasRed fluor, Tau fluor counter)
CCN1C(=O)[C@@H]2[C@H]3C(=CC[C@H]2C1=O)C(=O)[C@H]1OC1[C@H]3O (stereo partly drawn)	Tau fibril FP inconclusive, Tau fibril ThT 4µM (no result: RGS12 GoLoco inh)
C=CCCC(=O)Nc1nc(C)c(-c2csc(Nc3ccc(Cl)cc3Cl)n2)s1	Tau fibril ThT 7.9µM, Tau fluor counter 14µM[quencher]
COc1ccc(NC(=O)CSc2nc(-c3ccccc3)[nH]c2-c2ccccc2)cc1OC	Tau fibril ThT inconclusive, Tau fluor counter 15.8µM[quencher] (no result: RGS12 GoLoco inh)
CCOc1ccc(Nc2nc3ccccc3n3nnnc23)cc1	Tau fluor counter inconclusive
CC1(OC(=O)CCc2ccccc2)C(=O)C=C2C=C(c3ccc(C#N)cc3)N(c3ccccc3)C=C2C1=O (stereo not drawn)	Tau fibril FP inconclusive, Tau fibril ThT 12.6µM!
O=[N+]([O-])c1ccc(N/N=C2\CC3CC=CC23)cc1 (stereo not drawn)	Tau fibril ThT 14µM, Tau fluor counter inconclusive
C=CCCC(=O)Nc1nc(C)c(-c2csc(Nc3cc(Cl)ccc3OC)n2)s1	Tau fibril ThT inconclusive, Tau fluor counter 14µM[quencher]
Cc1cc(/C=N/Nc2nc(N)ncc2[N+](=O)[O-])c(C)n1-c1ccccc1F	Tau fibril ThT 16µM
CC1=NN(c2nc(-c3ccc(C)cc3)cs2)C(=O)C1N=Nc1ccc(C(N)=O)cc1 (stereo not drawn)	Tau fibril ThT 2.82µM, Tau fluor counter inconclusive
O=[N+]([O-])c1ccc(N/N=C/c2cccc(O)c2O)c(S(=O)(=O)N2CCOCC2)c1	Tau fibril ThT inconclusive, Tau fluor counter inconclusive
COc1ccccc1Nc1cc(C(=O)NCCCN2CCOCC2)c2ccccc2n1	none
CC(NC(=O)Cn1nc(C(=O)O)c2ccccc2c1=O)C12CC3CC(CC(C3)C1)C2 (stereo not drawn)	none
O=c1[nH]c(=O)n(-c2ccc(F)cc2)c2c1C(C(F)(F)F)(C(F)(F)F)N=C(c1ccc(F)cc1)N2	none
CCS(=O)(=O)c1ccc2oc(SCC(=O)Nc3ccc(OC)cc3)nc2c1	none
Nc1nonc1N1CCCCC1	none
Cc1[nH]n(-c2ccc([N+](=O)[O-])cc2)c(=O)c1C=NCC1CCCO1 (stereo not drawn)	none
CC(On1nnc2ccccc21)C(=O)N1CCN(Cc2ccccc2)CC1 (stereo not drawn)	none
NC(=O)C1CCN(C2CC(=O)N(Cc3ccc(N4CCCC4=O)cc3)C2=O)CC1 (stereo not drawn)	none
O=[N+]([O-])c1ccc(Sc2cccc[n+]2[O-])c2nonc12	Tau fibril FP inconclusive, Tau fibril ThT 5µM, Tau fluor counter 13µM[quencher]
CC(=O)/C(=N/Nc1ccccc1)Sc1nnc(CCc2ccccc2)n1-c1ccccc1	TRb SRC2 PPI inconclusive, TexasRed fluor 0.35µM[quencher]
CCOC(=O)c1c(C)n(OCc2ccccc2)c2ccc3nonc3c12	none
COc1ccc(N2CCN(C(=O)c3cc4cc5ccc(Cl)cc5nc4o3)CC2)cc1	none (no result: RGS12 GoLoco inh)
O=C(N/N=C/C=C/c1cccc([N+](=O)[O-])c1)C(O)c1ccccc1 (stereo not drawn)	none
CN1C(=O)/C(=C/c2ccc(O)c([N+](=O)[O-])c2)NC1=S	Tau fibril ThT 15.8µM
Cc1ccc(C(=O)NCCSc2c(C)[nH]c3ccccc23)cc1[N+](=O)[O-]	none
COC(=O)c1cc2c(C)c(C)c3ccccn3c-2c1C(=O)OC	Tau fibril ThT inconclusive
Cc1ccc(C2=NOC(=O)/C2=C\C=C\c2ccccc2)cc1	Tau fibril FP 14µM, Tau fibril ThT 13µM, Tau fluor counter inconclusive
CCc1cccc(NC(=O)Cn2c3[n+](c4ccc(C(F)(F)F)cc42)CCCCC3)c1	RGS12 GoLoco inh 14µM
COCCn1nnnc1C(c1ccc2ncccc2c1)N1CCc2ccccc21 (stereo not drawn)	none
Cc1cc(O)c(Oc2cc(C)cc(O)c2O)c(O)c1	Tau fibril FP inconclusive, Tau fibril ThT 5.6µM, Tau fluor counter inconclusive
COc1cccc(CN2CCNC(=O)C2CC(=O)N(C)CCc2ccccn2)c1OC (stereo not drawn)	none
Cc1ccc(Cl)cc1N1CCN(C(=O)c2sc3nc4n(c(=O)c3c2C)CCC4)CC1	none (no result: RGS12 GoLoco inh)
COc1ccc(NC(=O)/C(C#N)=C/c2ccc(C)o2)cc1	Tau fibril ThT inconclusive (no result: RGS12 GoLoco inh)
CC(C)C[C@H](N)C(=O)O	none (no result: TRb SRC2 PPI, Tau fibril FP, Tau fibril ThT, TexasRed fluor, Tau fluor counter)
COc1ccc(-c2cc(-c3ccccc3)c(C#N)c(SCC(=O)Nc3ncc(C)s3)n2)cc1	Tau fibril FP 28µM
Oc1cc(-n2cccn2)c(O)cc1-n1cccn1	Tau fibril FP inconclusive, Tau fibril ThT 16µM, Tau fluor counter 16µM[quencher]
COC(=O)C1CCN(C(=O)COC(=O)CC(NC(C)=O)c2ccccc2)CC1 (stereo not drawn)	none
CCOc1ccc(CCNC(=O)COC(=O)c2cccc(OC)c2O)cc1OCC	Tau fibril FP inconclusive
COC(=O)c1cc2sc(Cl)cc2n1Cc1nc(-c2ccccc2F)oc1C	TexasRed fluor 25.1µM[quencher] (no result: RGS12 GoLoco inh)
CC(C)CNc1cc(N2CCCC2)ccc1[N+](=O)[O-]	Tau fibril ThT inconclusive (no result: TRb SRC2 PPI, TexasRed fluor)
Clc1ccc(/C=N/c2c(-c3ccco3)nc3ccccn23)cc1	Tau fibril FP inconclusive, Tau fibril ThT 25µM, Tau fluor counter 25µM[quencher]
